Source: PubChem BioAssay (Sanford-Burnham Center for Chemical Genomics)
An excerpt weighted towards active compounds, which were near 4% of everything screened.
HIF-2a inh = HIF-2a inhibition | actives 0.72% (n = 360,000) | AID 624352 | inhibition, % at 18.8 µM | 786-0 RCC cells HIF-2a reporter, luciferase luminescence, overnight;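 active = inhibition of the luminescence signal of 40% or more relative to plate controls, in a single-dose primary screen at 18.75 µM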
KKLEB cytotox = counter-screen for CF NF-kB inhibitors: cytotoxicity; AID 602141; activity change (cytotoxicity), % at 5 µM; KKLEB CF airway cells viability, ATPlite luminescence, overnight; stronger effect = lower value; cells stimulated with P. aeruginosa culture filtrate; actives 0.36% (n = 360,000);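 active = corrected activity change at or below -50% at 5 µM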
TWEAK-Fn14 inh = blocks TWEAK-Fn14 interaction in a reporter cell assay. TWEAK-stimulated Fn14 reporter cells, luciferase luminescence, 8 h. inhibition, % at 10 µM. actives 2% (n = 360,000). AID 1159606; in the data active = inhibition above about 50%
TROY signal inh = blocks TROY-dependent signaling in reporter cells. Q293 LMP1-TROYcd NF-kB luciferase reporter, 4 h. inhibition, % at 10 µM. actives 0.98% (n = 360,000);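 active = compounds whose plate-normalised and pattern-corrected inhibition of the luciferase reporter signal at the single screening dose is 50% or more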
CF NFkB inh = blocks PAF-induced NF-kB reporter in cystic fibrosis cells; KKLEB NF-kB-GFP reporter, GFP fluorescence overnight; inhibition, % at 5 µM; actives 0.86% (n = 360,000);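 active = at least 50% inhibition at 5 µM, scaled per plate between neutral and stimulator controls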;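 note: PAF is a Pseudomonas aeruginosa culture filtrate used as stimulus; plate controls were PAF-stimulated DMSO wells for no effect and unstimulated DMSO wells for full effect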
Peg3 prom inh = inhibitors of Peg3 promoter; HeLa PEG-Prom luciferase reporter, luminescence, overnight; inhibition, % at 20 µM; actives 1.7% (n = 360,000);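 active = inhibition of at least 50% at 20 µM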
Mdm2 MdmX conf = confirmation of inhibitors of human Mdm2/MdmX interaction, set 2; inhibition, % at 8 µM; AID 504601; shares compounds with HIF-2a inh; SaOS-2 split-luciferase Mdm2/MdmX complementation, luminescence; actives 99% (n = 740);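 active = mean inhibition of the luminescence signal across two replicates at or above 26 percent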
Target sequence (O15151 whole entry, looked up): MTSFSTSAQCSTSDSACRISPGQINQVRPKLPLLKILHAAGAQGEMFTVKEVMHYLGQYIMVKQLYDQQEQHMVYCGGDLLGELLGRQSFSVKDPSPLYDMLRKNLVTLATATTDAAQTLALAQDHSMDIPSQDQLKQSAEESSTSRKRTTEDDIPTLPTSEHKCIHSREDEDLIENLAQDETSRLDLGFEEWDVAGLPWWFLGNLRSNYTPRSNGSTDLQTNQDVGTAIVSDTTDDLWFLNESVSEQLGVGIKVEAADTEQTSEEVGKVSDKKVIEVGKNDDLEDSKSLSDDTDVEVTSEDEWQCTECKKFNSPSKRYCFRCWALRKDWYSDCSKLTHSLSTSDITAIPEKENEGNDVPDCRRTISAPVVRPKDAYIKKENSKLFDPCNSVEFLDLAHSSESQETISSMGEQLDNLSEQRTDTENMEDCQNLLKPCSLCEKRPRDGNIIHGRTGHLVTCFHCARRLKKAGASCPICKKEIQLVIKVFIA
Target sequence (Q00987 whole entry, looked up): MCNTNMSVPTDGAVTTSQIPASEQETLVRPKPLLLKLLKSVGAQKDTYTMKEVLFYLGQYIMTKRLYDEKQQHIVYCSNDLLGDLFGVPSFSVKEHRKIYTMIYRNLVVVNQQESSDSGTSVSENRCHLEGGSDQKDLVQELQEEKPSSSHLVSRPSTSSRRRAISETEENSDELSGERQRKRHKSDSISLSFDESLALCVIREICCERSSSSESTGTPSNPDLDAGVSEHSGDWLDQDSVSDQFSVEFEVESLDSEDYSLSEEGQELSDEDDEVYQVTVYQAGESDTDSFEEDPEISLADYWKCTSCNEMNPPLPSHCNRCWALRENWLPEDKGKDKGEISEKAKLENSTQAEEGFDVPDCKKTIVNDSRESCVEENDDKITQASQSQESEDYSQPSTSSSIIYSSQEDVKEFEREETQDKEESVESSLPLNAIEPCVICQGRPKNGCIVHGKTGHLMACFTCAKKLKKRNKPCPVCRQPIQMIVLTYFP
HIF-2a inh conf = HIF-2a inhibition, single concentration confirmation. inhibition, % at 18.8 µM. actives 56% (n = 1,800). shares compounds with HIF-2a inh. 786-0 RCC cells, HIF-2a luciferase reporter luminescence, overnight;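 active = mean inhibition across four replicates of at least 40 percent at the single tested concentration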
HIF-1a cs = counter-screen for HIF-2a inhibitors: HIF-1a inhibition in MiaPaCa-2 cells | MiaPaCa-2 HIF-1a luciferase reporter, desferoxamine, overnight | AID 651589 | inhibition, % at 18.8 µM | shares compounds with HIF-2a inh | actives 72% (n = 1,800);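 active = mean inhibition of the reporter signal across four replicates at the single tested dose of 50% or more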
Numbers without * were called inactive; x = no result given.

SMILES | HIF-2a inh | KKLEB cytotox | TWEAK-Fn14 inh | TROY signal inh | CF NFkB inh | Peg3 prom inh | HIF-2a inh conf | HIF-1a cs | others
O=C(CCCc1nc(-c2ccccc2Cl)no1)NC1CCCC1 | 87.7* | -9.2 | 91.5* | 51.8* | 3.7 | 38.7 | 96.3* | 64.4*
O=C(Nc1ccc2c(c1)CCC2)c1ccc(F)cc1 | -179.2 | -7.3 | 19.9 | -48.5 | 9.9 | -202.7 | x | x
CCOC(=O)C1CCN(C(=O)CCc2c(C)nc3cc(-c4ccccc4)nn3c2C)CC1 | 68.6* | -5.3 | 1.7 | -34.5 | 19.6 | -50.3 | 84.5* | 44.9
COc1ccc(C(=O)N/C(=C\c2ccc(-c3cccc([N+](=O)[O-])c3)o2)C(=O)NCCCN2CCOCC2)cc1 | -20.0 | -14.1 | -48.2 | -8.4 | -42.0 | 6.4 | x | x
Cn1c(Oc2ccc(F)cc2)c(C=O)c2ccccc21 | 21.5 | -14.8 | 38.6 | 9.0 | 33.8 | 9.5 | x | x
CCOC(=O)CSCc1nc(-c2ccc(Cl)cc2)oc1C | 50.5* | 0.9 | -1.4 | -29.6 | 2.4 | 1.9 | 54.1* | 44.1
CCc1nnc(NC(=O)c2cc3c(s2)CCCCC3)s1 | -168.4 | -2.5 | 19.9 | -10.7 | -21.3 | -162.1 | x | x
Cc1ccccc1-n1nnnc1SCC(N)=O | 9.5 | 8.6 | 1.5 | -8.5 | -8.0 | 12.3 | x | x
CC(=O)Nc1ccc(NC(=O)c2sc3nc4n(c(=O)c3c2C)CCCCC4)cc1 | 79.9* | -3.6 | -4.7 | 10.3 | -2.6 | 24.9 | 89.6* | 90.0*
CCOCC(=O)NC1CCc2cc(OC)c(OC)c(OC)c2-c2ccc(SC)c(=O)cc21 (configuration not stated) | 22.7 | -27.2 | 22.6 | 9.0 | 44.2 | -9.5 | x | x
CN1C(=O)C(C)(C)c2cc(S(=O)(=O)NCc3ccc(C(=O)NCc4ccco4)cc3)ccc21 | 5.6 | -2.4 | 0.6 | -15.8 | 4.3 | 0.1 | x | x
CC(=O)[C@@]1(O)C(C)CC2C3C=C(C)C4=Cc5c(cnn5-c5ccccc5)C[C@]4(C)C3C(O)C[C@@]21C (some centres not stated) | 66.6* | 8.9 | -35.3 | 52.8* | 87.9* | 64.3* | 34.5 | 95.2*
O=C(OCC(=O)N1CCN(C(=O)c2ccco2)CC1)c1ccccc1C(=O)c1ccc(Cl)cc1 | 15.0 | 4.6 | 6.4 | -8.2 | 14.8 | 3.6 | x | x
N=c1n(CCN2CCOCC2)c2ccccc2n1CC(=O)c1ccc(Cl)c(Cl)c1 | -31.7 | -8.6 | 17.5 | -9.1 | -15.8 | 5.5 | x | x
COc1ccc(C2=NN(C(=O)COC(=O)c3ccc(S(C)(=O)=O)c([N+](=O)[O-])c3)C(c3ccco3)C2)cc1 (configuration not stated) | 61.1* | -79.5* | 68.9* | 15.8 | 84.1* | 94.5* | 7.0 | 103.0* | Mdm2 MdmX conf=103.2*
COCCn1c(C)cc(C(=O)COC(=O)c2n[nH]c3ccccc23)c1C | 47.4* | -58.7* | 86.4* | 53.6* | 9.8 | -10.1 | 44.9* | 30.9
N#Cc1c(NC(=O)CSc2ncn[nH]2)sc2c1CCCC2 | 89.6* | 11.1 | 80.5* | 38.8 | 18.4 | 14.4 | 94.1* | 71.5*
Cc1cc(=O)[nH]c(N=N/C(=N/Nc2ccccc2C)c2ccccc2)n1 | -28.4 | 2.2 | -34.7 | -36.8 | -0.1 | 22.2 | x | x | Mdm2 MdmX conf=84.0*
CCOc1ccccc1NC(=O)c1nc(S(=O)(=O)Cc2cccc(C)c2)ncc1Cl | 90.2* | -102.2* | 78.5* | 70.5* | 87.0* | 106.2* | 85.9* | 103.2* | Mdm2 MdmX conf=102.5*
Cc1cc([N+](=O)[O-])ccc1NC(=O)CN1CCN(Cc2ccccc2)CC1 | 13.2 | 12.2 | -28.1 | -2.9 | -8.5 | 7.4 | x | x
COc1ccc(CNC(=O)COC(=O)c2nc3nc(C)cc(C)n3n2)cc1 | 6.9 | -1.5 | 14.4 | 1.2 | 5.6 | 3.0 | x | x
O=C1c2cccc3c([N+](=O)[O-])ccc(c23)C(=O)N1c1ccc(Cl)cn1 | 30.9 | -11.3 | 6.8 | 61.8* | 9.4 | 105.4* | x | x | Mdm2 MdmX conf=103.0*
